MCF10A rereplic: A quantitative high throughput screen for small molecules that induce DNA re-replication in MCF 10a normal breast cells; MCF 10A DNA re-replication, Hoechst nuclear intensity, 48 h; Potency, µM (titrated, usually from 46.1 µM), for the others: at the top dose activity, positive = re-replication, usual class: activators; hit rate 2.9% among 350,000; AID 624296, 2012; note: % of control where 0% means no effect; nearly all actives have a fitted effect of over 50% in size
PTAP TSG101 blk: qHTS Assay for Iinhibitors of HIV-1 Budding by Blocking the Interaction of PTAP/TSG101; Fluorescence polarization, FITC-PTAP peptide / Tsg101 binding; Potency, µM (series often up to 115 µM), for the others: top-dose activity change, negative = inhibition, actives largely listed as inhibitors; 340,000 tested, under 10 active; active = well fitted inhibition curve with a large enough effect in the main read-out, with a control signal flat, not every such curve was filed as active; inconclusive = small, poorly fitted or top-dose-only effect, or effect the other way, or a change in a side signal; inactive = no such curve, though single readings can be large or run the other way; note: % of control where 0% means no effect
Target sequence (Q99816 whole entry, looked up): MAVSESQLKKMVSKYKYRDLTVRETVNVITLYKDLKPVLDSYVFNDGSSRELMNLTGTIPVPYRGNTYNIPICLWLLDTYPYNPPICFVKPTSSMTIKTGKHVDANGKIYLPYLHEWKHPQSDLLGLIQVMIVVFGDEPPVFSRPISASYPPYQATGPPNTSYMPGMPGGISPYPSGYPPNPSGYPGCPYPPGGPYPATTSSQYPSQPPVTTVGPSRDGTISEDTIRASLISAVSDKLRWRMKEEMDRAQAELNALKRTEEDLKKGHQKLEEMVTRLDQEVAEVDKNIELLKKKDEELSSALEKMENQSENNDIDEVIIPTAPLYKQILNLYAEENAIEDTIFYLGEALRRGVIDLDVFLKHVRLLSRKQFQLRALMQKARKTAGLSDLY
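Fluorescence polarization binding of Tsg101 binding domain (10 uM final) to FITC-labeled PTAP peptide (50 nM final) in HEPES pH 7.5 buffer with NaCl, Tween 20, EDTA, TCEP. Compounds added before peptide; binding 20 min at RT.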
SW480 rereplic: A quantitative high throughput screen for small molecules that induce DNA re-replication in SW480 colon adenocarcinoma cells; SW480 DNA re-replication, Hoechst DNA content imaging, 48 h; Potency, µM (highest dose often 46.1 µM), inactives show at the top dose re-replication activation, most hits filed as activators; hit rate 1.8% among 340,000; AID 624297, 2012; note: % of control where 0% means no effect; nearly all actives have a fitted effect of over 55% in size
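Cells (250 per well) received 23 nL compound or DMSO by pin tool and were kept 48 hr at 37 C, 5% CO2. Nuclei were then stained with Hoechst for 40 min and scanned for DNA content.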
RGS4 inhibitor: Inhibitors of Regulator of G Protein Signaling (RGS) 4: qHTS; Potency, µM (titrated, usually from 114 µM), for the others: top-dose activity change, negative = inhibition, actives largely listed as inhibitors; hit rate 0.039% among 390,000; Transcreener GDP fluorescence polarization, RGS4-accelerated GTP hydrolysis; note: % is set by controls: 0 for no effect and ±100 for the full control effect; nearly all actives have a fitted effect of over 75% in size
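MLSMR compounds (23 nl, pin-transferred) preincubated 10 min at room temperature with a 500nM (2x) first reagent, then RGS4 at 900nM (2x) plus Transcreener GDP mix added; fluorescence polarization (620/688 nm) read before and after 90 min at 30 °C.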
KB-3-1 tox: qHTS assay for MDR1-selective chemotherapeutics: Primary screen using the parental adenocarcinoma cell KB-3-1; KB-3-1 viability, CellTiter-Glo ATP luminescence, 72 h; Potency, µM (top dose mostly 46.1 µM), hits mostly cytotoxic; hit rate 1.4% among 400,000; note: % is set by controls: 0 for no effect and ±100 for the full control effect; nearly all actives have a fitted effect of over 60% in size
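72 h, 37 °C compound treatment of KB-3-1 parental cells; CellTiter-Glo added, 10 min, luminescence read. Data corrected against DMSO-only plates and normalized before curve fitting.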
KB-V1 MDR tox: qHTS assay for MDR1-selective chemotherapeutics: Primary screen using the drug-selected MDR subline cells KB-V1 | Potency, µM (highest dose often 46.1 µM), hits mostly cytotoxic | KB-V1 MDR cells viability, CellTiter-Glo, 72 h | hit rate 3.4% among 400,000; note: % is set by controls: 0 for no effect and ±100 for the full control effect; nearly all actives have a fitted effect of over 60% in size
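In this primary screen, KB-V1 cells overexpressing P-gp are incubated with library compounds (lowest to highest concentration) for 72 h at 37 degrees C before a luminescent ATP viability read.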
Active calls of the source: *; i = inactive; ? = inconclusive; / = no result given; ! = repeats disagree; [ ] = another dose, or the depositor's remark. In the library only some 6.6% were active in any assay of this set; here they are far more common. Unless noted, calls come from the whole dose curve; as a rule, active = well fitted curve in the direction sought with a large enough effect; inconclusive = small, poorly fitted or top-dose-only effect, or another doubt; inactive = no such curve, though single readings can be large; an effect the other way counts as inactive or inconclusive. Potency is the fitted concentration of half-maximal effect.

SMILES	MCF10A rereplic	PTAP TSG101 blk	SW480 rereplic	RGS4 inhibitor	KB-3-1 tox	KB-V1 MDR tox
Cc1cccc(Cn2cc3c(=O)n(CC(=O)Nc4ccc(C)c(F)c4)nc-3c3cc(F)ccc32)c1	/	/	/	-16%	i	i
COc1ccc2nc(NC(=O)CSc3nc(C)cc(=O)[nH]3)sc2c1	0%	-5%	1%	17%[11.4 µM]	i	i
Cc1ccc(NC(=O)C2CCCN(c3ncccn3)C2)cc1F (stereo not given)	2%	/	5%	44%	i	16µM*
COC(=O)C1=CN(c2ccc3c(c2)OCO3)C(N)=C(C#N)C1c1ccc(-c2ccccc2)cc1 (stereo not given)	/	/	/	/	4.6µM*	3.7µM*
Cc1ccc(C2=NN(C(=O)CSc3nccn3C)C(c3ccco3)C2)cc1 (stereo not given)	?	-4%	12µM*	-31%	?	9.2µM*
CCOc1ccc(S(=O)(=O)N2CCOCC2)cc1NC(=O)CSCc1ccc(C)cc1	?	-4%	?	14%	18µM*	?
Cc1cccc(CCNC(=O)c2ccc(CSCc3cccc(Cl)c3)o2)c1	/	/	/	14%	i	i
CCC(C)(C)n1nnnc1C(C(C)C)N(CCN1CCOCC1)Cc1cc2cccc(C)c2[nH]c1=O (stereo not given)	4%	-7%	3%	-14%	i	15µM*
CC(=O)N=c1c(C#N)cc2c(=O)n3ccccc3nc2n1Cc1ccccc1	8.2µM*	0%	5.8µM*	12%	i	i
CCCCOc1c(Cl)cc(CNC(C)(C)CO)cc1OCC	-1%	-6%	1%	-13%	i	i
Cc1ccc(C(=O)c2cn(Cc3cc(C)ccc3C)c3nc(C)ccc3c2=O)cc1	/	/	/	-29%	i	?
Cc1ccc(S(=O)(=O)N2CCN(c3nc(-c4cnccn4)nc4ccccc34)CC2)cc1	/	/	/	6%	/	/
O=c1cc(CNc2cc(C(F)(F)F)cc(C(F)(F)F)c2)nc2sccn12	?	-4%	-1%	15%	23µM*	26µM*
COc1ccc(OCC(=O)Nc2ccc3c(c2)nc(CCN2CCC(C)CC2)n3C)cc1	-1%	-3%	-19%	-6%	i	i
CSc1cccc(NC(=O)CN(Cc2ccc(Cl)cc2)S(C)(=O)=O)c1	2%	-5%	-1%	13%	i	12µM*
Cc1[nH][nH]c(=O)c1C(c1c(C)[nH][nH]c1=O)c1cn(Cc2ccc(F)cc2)c2ccccc12	?	-1%	9.2µM*	-39%	?	?
O=S(=O)(NCCc1ccncc1)c1ccc(S(=O)(=O)N2CCCCCC2)cc1	?	-8%	1%	-1%	i	18µM*
c1ccc2cc(C3=NCCN3)ncc2c1	/	/	/	i	/	/
COc1ccc(CCNC(=O)c2ccc3nc(N4CCCCC4)sc3c2)cc1OC	18%	0%	-5%	12%	i	18µM*
COc1cccc(C(=O)NCC(c2ccc(N(C)C)cc2)N2CCc3ccccc32)c1 (stereo not given)	/	/	/	-9%	i	i
Cc1ccc(NC(=O)CSc2nc3nccnc3c(=O)n2CCc2c[nH]c3ccccc23)cc1	/	/	/	14%	/	/
Cc1nn(CC(=O)N2CCN(c3ccccc3)CC2)c(=O)c2cc3sccc3n12	/	/	/	-9%	i	?
COc1ccc(-c2cc(C(=O)N3CCCc4ccccc43)no2)cc1	27%	-2%	-3%	12%	i	15µM*
CCOC(=O)N1CCN(C(=O)C[C@@H]2C[C@@]3(C(=O)OC)CC(C)(C)CC=C3N(Cc3cccc4ccccc34)C2=O)CC1	/	/	/	/	i	18µM*
CCc1ccccc1NC(=O)CSc1ncc2c(n1)-c1ccccc1N(Cc1ccc(C)cc1)S2(=O)=O	/	/	/	-20%	i	i
Cc1occc1C(=O)Nc1ccc2c(c1)OCCO2	-1%	-3%	-2%	6%	i	13µM*
CCOc1ccc(NC(=O)CN2CCN(S(=O)(=O)c3ccc(OC)cc3)CC2)cc1	/	/	/	13%	i	i
